# Laboratory results as given in publication PMC7862700, “An all-to-all approach to the identification of sequence-specific readers for epigenetic DNA modifications on cytosine”.
# Columns and labels:
# Assay in all cases: DAPPL (digital affinity profiling via proximity ligation, sequencing); 10 mM Tris-HCl pH 7.5, 50 mM NaCl, 1 mM DTT, 4% glycerol, room temperature, 30 min; GST-TFs on glutathione beads, 16-mer random dsDNA library, 0.1% formaldehyde crosslink after washing; high values mean tight binding
# FLI1 = biological target: T1, FLI1 (Homo sapiens, UniProt Q01543 1-452); conditions: protein: recombinant; tags: N-terminal GST; dsDNA, one strand shown
# T1 sequence: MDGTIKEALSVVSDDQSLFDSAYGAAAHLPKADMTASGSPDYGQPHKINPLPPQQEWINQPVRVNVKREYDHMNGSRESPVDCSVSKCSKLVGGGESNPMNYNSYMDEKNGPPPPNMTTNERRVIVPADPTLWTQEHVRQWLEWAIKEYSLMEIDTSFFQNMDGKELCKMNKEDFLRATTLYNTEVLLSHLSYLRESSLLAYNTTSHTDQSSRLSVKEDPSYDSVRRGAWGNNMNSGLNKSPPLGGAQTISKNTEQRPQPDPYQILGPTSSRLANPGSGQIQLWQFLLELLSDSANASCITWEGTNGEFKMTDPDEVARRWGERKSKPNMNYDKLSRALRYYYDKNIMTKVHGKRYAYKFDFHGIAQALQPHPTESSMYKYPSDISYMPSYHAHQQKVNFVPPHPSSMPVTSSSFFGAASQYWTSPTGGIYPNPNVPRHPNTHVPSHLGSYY
# Method in brief: (§1)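 After expression in yeast as GST fusions, human transcription factors were bound to glutathione beads, DNA-barcoded and mixed with a tag-only sample. The pools were incubated with 200 nmole of a 16-mer random double-stranded DNA library in Tris/NaCl/DTT/glycerol buffer (30 min, room temperature), washed and crosslinked with 0.1% formaldehyde. Proximity ligation with BsaI/T4 ligase ran for 1 h at 37 °C, before PCR amplification and sequencing on an Illumina NextSeq500. Binding signal is a hexamer's read frequency for a factor divided by its frequency for the tag-only sample.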
# ELK1 = biological target: T2, ELK1 (Homo sapiens, UniProt P19419 1-428); conditions: protein: recombinant; tags: N-terminal GST; dsDNA, one strand shown
# T2 sequence: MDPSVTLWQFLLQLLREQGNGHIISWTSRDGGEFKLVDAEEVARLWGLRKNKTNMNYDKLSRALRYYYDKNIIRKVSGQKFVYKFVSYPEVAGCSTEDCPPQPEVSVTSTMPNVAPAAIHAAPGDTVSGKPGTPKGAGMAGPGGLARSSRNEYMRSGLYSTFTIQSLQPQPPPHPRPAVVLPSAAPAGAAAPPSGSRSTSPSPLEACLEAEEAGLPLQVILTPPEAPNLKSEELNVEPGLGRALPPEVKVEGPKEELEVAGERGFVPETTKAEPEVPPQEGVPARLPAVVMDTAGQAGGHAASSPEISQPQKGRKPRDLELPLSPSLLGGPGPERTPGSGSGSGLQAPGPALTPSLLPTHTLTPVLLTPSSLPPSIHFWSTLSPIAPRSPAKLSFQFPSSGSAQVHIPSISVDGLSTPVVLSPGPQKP
# Method in brief: as §1
# GABPA = biological target: T3, GABPA (Homo sapiens, UniProt Q06546 1-454); conditions: protein: recombinant; tags: N-terminal GST; dsDNA, one strand shown
# T3 sequence: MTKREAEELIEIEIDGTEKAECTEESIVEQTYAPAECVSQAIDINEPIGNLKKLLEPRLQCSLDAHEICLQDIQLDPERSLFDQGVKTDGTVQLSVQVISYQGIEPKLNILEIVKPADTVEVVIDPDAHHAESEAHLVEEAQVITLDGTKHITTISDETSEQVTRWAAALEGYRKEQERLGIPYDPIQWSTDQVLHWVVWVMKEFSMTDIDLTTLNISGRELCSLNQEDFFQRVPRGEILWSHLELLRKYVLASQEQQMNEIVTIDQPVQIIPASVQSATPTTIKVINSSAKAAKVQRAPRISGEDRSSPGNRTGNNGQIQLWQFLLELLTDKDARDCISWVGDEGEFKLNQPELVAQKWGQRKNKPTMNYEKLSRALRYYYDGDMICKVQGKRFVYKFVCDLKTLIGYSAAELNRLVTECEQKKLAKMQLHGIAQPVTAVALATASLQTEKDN
# Method in brief: as §1
# ERG = biological target: T4, ERG (Homo sapiens, UniProt P11308 1-479); conditions: protein: recombinant; tags: N-terminal GST; dsDNA, one strand shown
# T4 sequence: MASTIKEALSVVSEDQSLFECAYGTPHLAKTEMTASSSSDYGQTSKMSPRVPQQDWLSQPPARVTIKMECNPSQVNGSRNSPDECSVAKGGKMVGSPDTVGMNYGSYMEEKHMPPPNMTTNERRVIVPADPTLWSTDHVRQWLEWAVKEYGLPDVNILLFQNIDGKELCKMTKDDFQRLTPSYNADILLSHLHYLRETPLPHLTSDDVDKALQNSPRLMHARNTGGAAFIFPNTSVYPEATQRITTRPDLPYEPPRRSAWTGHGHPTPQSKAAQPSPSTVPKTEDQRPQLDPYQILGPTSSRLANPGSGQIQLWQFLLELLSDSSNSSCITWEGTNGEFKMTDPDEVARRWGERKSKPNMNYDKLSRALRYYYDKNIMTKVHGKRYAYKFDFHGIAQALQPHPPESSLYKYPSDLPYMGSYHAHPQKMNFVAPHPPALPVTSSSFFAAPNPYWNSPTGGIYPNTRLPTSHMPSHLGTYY
# Method in brief: as §1
# ELF1 = ELF1 (Homo sapiens, UniProt P32519 1-619); conditions: protein: recombinant; tags: N-terminal GST; dsDNA, one strand shown
# Chain of ELF1 (P32519 whole entry): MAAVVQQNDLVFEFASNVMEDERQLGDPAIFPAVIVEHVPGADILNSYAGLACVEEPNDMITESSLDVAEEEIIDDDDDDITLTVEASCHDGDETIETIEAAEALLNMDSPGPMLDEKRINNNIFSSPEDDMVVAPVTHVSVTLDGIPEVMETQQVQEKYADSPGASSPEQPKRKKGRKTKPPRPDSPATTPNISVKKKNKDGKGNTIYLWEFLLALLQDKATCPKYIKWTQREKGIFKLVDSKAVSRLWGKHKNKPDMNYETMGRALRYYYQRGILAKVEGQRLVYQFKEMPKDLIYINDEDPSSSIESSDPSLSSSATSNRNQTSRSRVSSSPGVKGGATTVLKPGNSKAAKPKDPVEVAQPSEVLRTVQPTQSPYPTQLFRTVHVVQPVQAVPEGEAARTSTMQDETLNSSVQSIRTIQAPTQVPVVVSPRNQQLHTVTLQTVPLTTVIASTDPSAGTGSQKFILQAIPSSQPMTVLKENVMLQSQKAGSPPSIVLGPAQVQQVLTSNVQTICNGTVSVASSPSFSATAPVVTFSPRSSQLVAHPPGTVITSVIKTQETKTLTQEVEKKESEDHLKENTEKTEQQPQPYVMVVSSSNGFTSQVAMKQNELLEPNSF
# Method in brief: as §1
# EHF = biological target: T5, EHF (Homo sapiens, UniProt Q9NZC4 1-300); conditions: protein: recombinant; tags: N-terminal GST; dsDNA, one strand shown
# T5 sequence: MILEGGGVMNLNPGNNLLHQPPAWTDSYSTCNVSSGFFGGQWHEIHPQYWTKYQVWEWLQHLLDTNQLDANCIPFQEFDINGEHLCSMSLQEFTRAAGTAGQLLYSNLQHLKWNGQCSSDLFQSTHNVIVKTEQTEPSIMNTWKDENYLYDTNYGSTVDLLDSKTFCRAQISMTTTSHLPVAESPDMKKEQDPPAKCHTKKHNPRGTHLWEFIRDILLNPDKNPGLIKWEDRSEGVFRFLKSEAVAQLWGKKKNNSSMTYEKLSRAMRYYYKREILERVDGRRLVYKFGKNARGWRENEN
# Method in brief: as §1
# SPI1 = SPI1 (Homo sapiens, UniProt P17947 1-270); conditions: protein: recombinant; tags: N-terminal GST; dsDNA, one strand shown
# Method in brief: as §1
# SPIB = SPIB (Homo sapiens, UniProt Q01892 1-262); conditions: protein: recombinant; tags: N-terminal GST; dsDNA, one strand shown
# Chain of SPIB (Q01892 whole entry): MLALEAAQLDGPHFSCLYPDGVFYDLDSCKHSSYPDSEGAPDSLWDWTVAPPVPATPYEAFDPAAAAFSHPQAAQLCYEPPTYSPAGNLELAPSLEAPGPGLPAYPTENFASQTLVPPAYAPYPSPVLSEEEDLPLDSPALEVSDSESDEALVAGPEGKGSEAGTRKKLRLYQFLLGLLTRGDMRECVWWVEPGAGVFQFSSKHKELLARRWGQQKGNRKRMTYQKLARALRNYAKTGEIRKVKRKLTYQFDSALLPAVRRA
# Method in brief: as §1
# ELK3 = biological target: T6, ELK3 (Homo sapiens, UniProt P41970 1-407); conditions: protein: recombinant; tags: N-terminal GST; dsDNA, one strand shown
# T6 sequence: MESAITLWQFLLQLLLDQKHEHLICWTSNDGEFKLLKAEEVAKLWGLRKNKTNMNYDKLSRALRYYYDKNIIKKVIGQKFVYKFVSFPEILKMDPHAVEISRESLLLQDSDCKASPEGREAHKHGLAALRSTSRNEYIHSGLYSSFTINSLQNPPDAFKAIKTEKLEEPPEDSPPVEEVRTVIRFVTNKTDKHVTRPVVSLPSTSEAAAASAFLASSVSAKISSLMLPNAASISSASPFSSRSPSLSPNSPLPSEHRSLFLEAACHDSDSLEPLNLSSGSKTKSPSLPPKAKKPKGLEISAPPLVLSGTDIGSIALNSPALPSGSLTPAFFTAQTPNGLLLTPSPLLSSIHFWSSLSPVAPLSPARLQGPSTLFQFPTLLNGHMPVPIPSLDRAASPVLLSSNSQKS
# Method in brief: as §1
# FEV = biological target: T7, FEV (Homo sapiens, UniProt Q99581 1-238); conditions: protein: recombinant; tags: N-terminal GST; dsDNA, one strand shown
# T7 sequence: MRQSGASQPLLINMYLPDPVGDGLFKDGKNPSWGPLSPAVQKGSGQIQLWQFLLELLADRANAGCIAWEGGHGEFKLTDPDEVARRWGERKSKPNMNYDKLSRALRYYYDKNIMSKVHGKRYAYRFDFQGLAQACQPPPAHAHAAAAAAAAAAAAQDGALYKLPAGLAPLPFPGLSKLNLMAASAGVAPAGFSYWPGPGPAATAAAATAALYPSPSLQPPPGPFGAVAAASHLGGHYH
# Method in brief: as §1
# ETV5 = ETV5 (Homo sapiens, UniProt P41161 1-510); conditions: protein: recombinant; tags: N-terminal GST; dsDNA, one strand shown
# Chain of ETV5 (P41161 whole entry): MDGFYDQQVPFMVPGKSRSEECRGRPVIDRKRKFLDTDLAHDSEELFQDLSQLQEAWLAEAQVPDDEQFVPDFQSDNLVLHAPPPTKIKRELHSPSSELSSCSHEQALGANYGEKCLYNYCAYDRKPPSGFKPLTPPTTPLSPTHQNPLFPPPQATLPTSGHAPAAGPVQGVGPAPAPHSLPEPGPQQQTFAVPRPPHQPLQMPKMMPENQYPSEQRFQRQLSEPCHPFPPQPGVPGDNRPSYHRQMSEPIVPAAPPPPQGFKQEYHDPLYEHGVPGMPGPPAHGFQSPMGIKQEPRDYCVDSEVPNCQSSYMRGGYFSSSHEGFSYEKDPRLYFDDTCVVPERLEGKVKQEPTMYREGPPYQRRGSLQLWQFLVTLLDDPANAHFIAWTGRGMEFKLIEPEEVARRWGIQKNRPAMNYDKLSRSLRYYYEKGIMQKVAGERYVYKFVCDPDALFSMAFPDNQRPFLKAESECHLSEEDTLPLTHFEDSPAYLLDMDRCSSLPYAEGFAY
# Method in brief: as §1
# HSF1 = HSF1 (Homo sapiens, UniProt Q00613 1-529); conditions: protein: recombinant; tags: N-terminal GST; chain copies: 3; dsDNA, one strand shown
# Chain of HSF1 (Q00613 whole entry): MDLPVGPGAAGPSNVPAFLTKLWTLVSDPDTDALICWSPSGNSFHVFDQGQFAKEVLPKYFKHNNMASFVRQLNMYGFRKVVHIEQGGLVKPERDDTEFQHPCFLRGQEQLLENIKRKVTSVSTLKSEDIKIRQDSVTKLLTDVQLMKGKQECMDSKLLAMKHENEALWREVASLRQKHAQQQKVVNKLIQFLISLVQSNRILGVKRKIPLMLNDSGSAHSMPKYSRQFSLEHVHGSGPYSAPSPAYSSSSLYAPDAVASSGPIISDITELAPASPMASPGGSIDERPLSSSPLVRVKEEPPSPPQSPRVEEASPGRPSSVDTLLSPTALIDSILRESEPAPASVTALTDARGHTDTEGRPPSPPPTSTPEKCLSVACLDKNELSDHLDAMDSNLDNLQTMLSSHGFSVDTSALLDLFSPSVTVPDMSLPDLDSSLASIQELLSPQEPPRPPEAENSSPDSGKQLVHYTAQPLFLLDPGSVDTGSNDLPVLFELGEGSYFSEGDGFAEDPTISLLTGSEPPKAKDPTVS
# Method in brief: as §1
# SPIC = biological target: T8, SPIC (Homo sapiens, UniProt Q8N5J4 1-248); conditions: protein: recombinant; tags: N-terminal GST; dsDNA, one strand shown
# T8 sequence: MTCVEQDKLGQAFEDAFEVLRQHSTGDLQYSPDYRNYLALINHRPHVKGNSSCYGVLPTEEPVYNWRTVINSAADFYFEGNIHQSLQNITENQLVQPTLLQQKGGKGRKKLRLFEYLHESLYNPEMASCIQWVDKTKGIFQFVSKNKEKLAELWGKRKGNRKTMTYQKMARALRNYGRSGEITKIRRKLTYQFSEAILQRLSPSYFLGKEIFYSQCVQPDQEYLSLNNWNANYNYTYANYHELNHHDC
# Method in brief: as §1
# ELF4 = ELF4 (Homo sapiens, UniProt Q99607 1-663); conditions: protein: recombinant; tags: N-terminal GST; dsDNA, one strand shown
# Chain of ELF4 (Q99607 whole entry): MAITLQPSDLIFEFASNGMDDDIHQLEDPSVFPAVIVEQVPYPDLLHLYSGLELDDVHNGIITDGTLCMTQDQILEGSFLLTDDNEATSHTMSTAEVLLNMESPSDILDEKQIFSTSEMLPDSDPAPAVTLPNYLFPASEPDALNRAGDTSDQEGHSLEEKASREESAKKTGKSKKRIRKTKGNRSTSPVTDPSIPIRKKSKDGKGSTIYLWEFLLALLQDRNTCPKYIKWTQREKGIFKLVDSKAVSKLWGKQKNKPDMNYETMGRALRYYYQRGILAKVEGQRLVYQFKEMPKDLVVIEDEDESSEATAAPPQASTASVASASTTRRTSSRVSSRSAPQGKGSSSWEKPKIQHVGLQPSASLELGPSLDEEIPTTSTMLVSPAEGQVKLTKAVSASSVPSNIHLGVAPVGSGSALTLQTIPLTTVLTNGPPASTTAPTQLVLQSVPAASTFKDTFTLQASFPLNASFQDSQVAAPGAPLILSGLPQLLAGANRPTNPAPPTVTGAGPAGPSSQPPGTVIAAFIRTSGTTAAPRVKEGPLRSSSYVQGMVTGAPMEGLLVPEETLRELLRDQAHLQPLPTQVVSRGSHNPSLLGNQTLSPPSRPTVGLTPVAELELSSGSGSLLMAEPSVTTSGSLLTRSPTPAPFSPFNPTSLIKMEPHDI
# Method in brief: as §1
# ELK4 = biological target: T9, ELK4 (Homo sapiens, UniProt P28324-2 1-405); conditions: protein: recombinant; tags: N-terminal GST; dsDNA, one strand shown
# T9 sequence: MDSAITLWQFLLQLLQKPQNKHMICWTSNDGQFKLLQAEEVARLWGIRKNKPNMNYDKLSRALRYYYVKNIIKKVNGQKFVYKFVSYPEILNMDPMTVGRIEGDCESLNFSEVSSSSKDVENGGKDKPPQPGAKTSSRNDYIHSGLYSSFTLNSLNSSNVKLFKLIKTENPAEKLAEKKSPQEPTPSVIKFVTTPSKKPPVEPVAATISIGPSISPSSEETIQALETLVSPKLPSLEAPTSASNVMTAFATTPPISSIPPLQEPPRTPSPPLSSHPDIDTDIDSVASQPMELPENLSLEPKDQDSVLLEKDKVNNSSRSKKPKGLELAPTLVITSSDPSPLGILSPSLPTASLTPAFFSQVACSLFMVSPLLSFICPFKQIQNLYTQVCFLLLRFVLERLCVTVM
# Method in brief: as §1
# ETV2 = biological target: T10, ETV2 (Homo sapiens, UniProt O00321 1-342); conditions: protein: recombinant; tags: N-terminal GST; dsDNA, one strand shown
# T10 sequence: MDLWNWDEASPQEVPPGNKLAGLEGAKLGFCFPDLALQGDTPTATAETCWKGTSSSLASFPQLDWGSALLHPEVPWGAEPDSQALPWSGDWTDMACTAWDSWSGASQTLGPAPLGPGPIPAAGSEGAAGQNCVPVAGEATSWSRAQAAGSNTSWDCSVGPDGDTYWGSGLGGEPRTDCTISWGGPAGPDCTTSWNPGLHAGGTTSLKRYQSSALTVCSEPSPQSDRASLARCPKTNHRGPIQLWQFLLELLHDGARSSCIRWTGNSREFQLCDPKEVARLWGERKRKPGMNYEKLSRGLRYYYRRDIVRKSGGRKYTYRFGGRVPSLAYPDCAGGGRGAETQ
# Method in brief: as §1
# ELF3 = biological target: T11, ELF3 (Homo sapiens, UniProt P78545 1-371); conditions: protein: recombinant; tags: N-terminal GST; dsDNA, one strand shown
# T11 sequence: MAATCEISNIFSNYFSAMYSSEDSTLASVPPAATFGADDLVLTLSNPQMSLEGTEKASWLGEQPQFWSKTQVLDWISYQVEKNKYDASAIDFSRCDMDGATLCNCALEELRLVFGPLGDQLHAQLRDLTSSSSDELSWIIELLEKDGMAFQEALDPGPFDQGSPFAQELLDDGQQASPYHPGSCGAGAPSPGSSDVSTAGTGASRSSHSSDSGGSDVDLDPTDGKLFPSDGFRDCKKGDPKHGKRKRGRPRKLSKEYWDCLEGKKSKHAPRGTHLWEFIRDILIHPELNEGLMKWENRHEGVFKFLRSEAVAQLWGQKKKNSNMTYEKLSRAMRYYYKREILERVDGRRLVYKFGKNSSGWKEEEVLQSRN
# Method in brief: as §1
# CRX = CRX (Homo sapiens, UniProt O43186 1-299); conditions: protein: recombinant; tags: N-terminal GST; dsDNA, one strand shown
# Chain of CRX (O43186 whole entry): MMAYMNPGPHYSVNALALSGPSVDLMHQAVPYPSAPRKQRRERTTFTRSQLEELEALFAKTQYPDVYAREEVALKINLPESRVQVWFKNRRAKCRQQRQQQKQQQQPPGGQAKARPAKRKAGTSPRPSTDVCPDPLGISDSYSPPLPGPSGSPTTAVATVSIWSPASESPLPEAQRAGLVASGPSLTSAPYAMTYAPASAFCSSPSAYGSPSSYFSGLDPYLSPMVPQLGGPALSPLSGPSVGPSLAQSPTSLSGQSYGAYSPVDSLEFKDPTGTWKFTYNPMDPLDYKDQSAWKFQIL
# Method in brief: as §1
# ETV1 = ETV1 (Homo sapiens, UniProt P50549 1-477); conditions: protein: recombinant; tags: N-terminal GST; dsDNA, one strand shown
# Chain of ETV1 (P50549 whole entry): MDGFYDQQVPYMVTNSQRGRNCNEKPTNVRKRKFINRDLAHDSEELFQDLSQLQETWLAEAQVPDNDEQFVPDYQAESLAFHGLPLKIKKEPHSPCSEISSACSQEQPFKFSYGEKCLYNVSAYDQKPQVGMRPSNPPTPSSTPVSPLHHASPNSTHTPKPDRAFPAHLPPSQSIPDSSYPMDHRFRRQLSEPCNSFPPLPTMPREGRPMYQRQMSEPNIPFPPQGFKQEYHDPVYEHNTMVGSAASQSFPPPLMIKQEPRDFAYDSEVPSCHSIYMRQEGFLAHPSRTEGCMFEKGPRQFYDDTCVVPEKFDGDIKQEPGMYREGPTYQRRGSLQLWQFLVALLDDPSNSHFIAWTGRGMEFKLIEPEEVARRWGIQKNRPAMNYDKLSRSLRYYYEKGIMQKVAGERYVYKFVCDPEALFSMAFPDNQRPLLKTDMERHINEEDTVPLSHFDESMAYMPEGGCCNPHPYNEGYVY
# Method in brief: as §1
sequence,measurement,setting,value
TCAAAA,binding signal,FLI1,"1.12 fold enrichment (6-mer frequency, TF over GST control)"
same,binding signal,ELK1,"1.12 fold enrichment (6-mer frequency, TF over GST control)"
same,binding signal,GABPA,"1.23 fold enrichment (6-mer frequency, TF over GST control)"
same,binding signal,ERG,"1.14 fold enrichment (6-mer frequency, TF over GST control)"
same,binding signal,ELF1,"1.19 fold enrichment (6-mer frequency, TF over GST control)"
same,binding signal,EHF,"1.1 fold enrichment (6-mer frequency, TF over GST control)"
same,binding signal,SPI1,"1.3 fold enrichment (6-mer frequency, TF over GST control)"
same,binding signal,SPIB,"1.15 fold enrichment (6-mer frequency, TF over GST control)"
same,binding signal,ELK3,"1.17 fold enrichment (6-mer frequency, TF over GST control)"
same,binding signal,FEV,"1.13 fold enrichment (6-mer frequency, TF over GST control)"
same,binding signal,ETV5,"1.17 fold enrichment (6-mer frequency, TF over GST control)"
same,binding signal,HSF1,"1.19 fold enrichment (6-mer frequency, TF over GST control)"
same,binding signal,SPIC,"1.24 fold enrichment (6-mer frequency, TF over GST control)"
same,binding signal,ELF4,"1.22 fold enrichment (6-mer frequency, TF over GST control)"
same,binding signal,ELK4,"1.25 fold enrichment (6-mer frequency, TF over GST control)"
same,binding signal,ETV2,"1.23 fold enrichment (6-mer frequency, TF over GST control)"
same,binding signal,ELF3,"1.39 fold enrichment (6-mer frequency, TF over GST control)"
same,binding signal,CRX,"1.28 fold enrichment (6-mer frequency, TF over GST control)"
same,binding signal,ETV1,"1.23 fold enrichment (6-mer frequency, TF over GST control)"
